# High-throughput results: PubChem BioAssay, National Center for Advancing Translational Sciences (NCATS)
# Abeta yeast res – restores growth of yeast expressing A-beta42 peptide; yeast expressing A-beta42, growth rescue, OD600, 48 h; response scale: 0% DMSO, 100% iron-clioquinol control; Potency, µM (doses to about 46.1 µM), hits mostly activators; 410,000 tested, 0.063% active; AID 1347071; note: nearly all actives have a fitted effect of over 55% in size
#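 Yeast A-beta toxicity model in growth medium with pinned compounds, 48 h at 30 C; growth read as absorbance at 600 nm. Normalized to FeCl3/clioquinol equimolar mix (positive) and DMSO (negative).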
# FUS yeast rescue – FUS proteinopathy suppression in yeast; 390,000 tested, 0.24% active; S. cerevisiae FUS-expressing, growth rescue, OD600, 24 h; Potency, µM (series often up to 76.6 µM), actives largely listed as activators;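 note: plate controls were DMSO vehicle for no effect and reference control for full effect; nearly all actives have a fitted effect of over 55% in size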
#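 Absorbance at 600 nm, taken 24hr after compound addition, measured rescue of FUS-yeast growth at 30C. Induction used 2% galactose with seeding at OD 0.005. Controls: CP55940 from 92uM final, DMSO only.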
# aSyn rescue – rescues yeast growth from alpha-synuclein toxicity | 370,000 tested, 0.14% active | AID 652106 | Potency, µM (top dose mostly 46.1 µM), for inactives: top-dose growth rescue (activation), usual class: activators | Yeast expressing alpha-synuclein, growth rescue, BacTiter-Glo, 24 h; note: % of control where 0% means no effect; nearly all actives have a fitted effect of over 65% in size
#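 Galactose-induced alpha-syn yeast (OD600=0.02, raffinose-pregrown) + pinned cpd, 24 hr, 30 deg C; growth by BacTiter-Glo luminescence. Growth restoration scores as activation.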
# TDP-43 yeast inh – rescues yeast growth from TDP-43 toxicity; TDP-43 expressing yeast growth rescue, BacTiter-Glo, 24 h; Potency, µM (doses to about 46.1 µM), for the others: at the highest dose growth rescue (activation), actives largely listed as activators; 410,000 tested, 1.8% active; note: % of control where 0% means no effect; nearly all actives have a fitted effect of over 50% in size
#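 Yeast expressing TDP-43 (pregrown in raffinose, seeded at OD600=0.02 in galactose medium) exposed to compounds 24 hr at 30 deg C. Growth read by BacTiter-Glo luminescence; rescue of toxicity appears as increased signal.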
# An asterisk follows results filed as active; i = inactive; ? = inconclusive; / = no result shown; [ ] = another dose, or the depositor's remark. Sampled rows, rich in hits. Any-hit rate of the full collection: about 2.1%. Calls come from the whole dose curve; as a rule, active = well fitted curve in the direction sought with a large enough effect; inconclusive = small, poorly fitted or top-dose-only effect, or another doubt; inactive = no such curve, though single readings can be large; an effect the other way counts as inactive or inconclusive. Potency is the fitted concentration of half-maximal effect.
SMILES,Abeta yeast res,FUS yeast rescue,aSyn rescue,TDP-43 yeast inh
O=C(N/N=C/c1cccc(O)c1)NC1CCCCC1,i,i,3%,-14%[9.22 µM]
CCOC(=O)N1CCN(/[N+]([O-])=N/OCOC)CC1,/,/,0%,/
Nc1nc(Nc2ccccc2Br)nc(C(F)(F)F)n1,i,i,-5%,18µM*
COC(=O)CCCn1cc(CN2CC=CS2(=O)=O)nn1,/,i,/,/
O=C1OC(/C(=C\Nc2ccc(F)cc2F)[N+](=O)[O-])c2ccccc21 (configuration not stated),i,i,18µM*,?
CC1=Nc2cc(C(=O)O)ccc2Sc2ccc(Br)cc21,i,i,-8%,35µM*
COC(=O)[C@]12CCCCC=C1N(Cc1ccc(OC)cc1)C(=O)[C@@H]2CC(=O)N1CCCC1,/,i,/,/
CCn1c(SCC(=O)Nc2cccc3ccccc23)nnc1-c1cccs1,/,i,/,/
O=[N+]([O-])c1ccccc1NCCNS(=O)(=O)c1ccc(Cl)cc1,i,/,15%,11µM*
CCc1ccc2nc(N(Cc3cccnc3)C(=O)c3cccs3)sc2c1,i,i,/,32µM*
O=C(NCc1ccco1)c1ccc(C(=O)NCc2ccco2)cc1,i,/,-3%,13%
O=[N+]([O-])c1ccc(S(=O)(=O)NCC2CC3CCC2C3)cc1 (configuration not stated),i,i,0%,22%
S=C(Nc1ccccc1)Nc1nccs1,?,i,-25%,13µM*
Cc1ccc(C2C=C(c3ccccc3OC(F)F)Nc3ncnn32)cc1 (configuration not stated),i,/,12%,13µM*
Cn1cc(C(=O)c2ccc(Cl)cc2Cl)cc1C=O,i,i,20%,-23%
COc1ccccc1-c1cc(NC=O)c2ncc(-c3cccc(C(F)(F)F)c3)n2c1,i,i,14%,22µM*
O=C(Cn1c(=O)oc2cc(S(=O)(=O)N3CCCCCC3)ccc21)Nc1ccc(F)cc1F,i,i,/,23%
Cc1ccc(-c2csc3ncnc(SCC(=O)NCc4ccc5c(c4)OCO5)c23)cc1,i,i,2%,-1%
CCCCc1nn2c(=O)cc(COC(=O)c3cccs3)nc2s1,i,i,/,19%
Cc1ccc(S(=O)(=O)N2[C@@H](c3ccc(F)cc3)C(C(=O)O)=CC[C@H]2c2cccc(Cl)c2)cc1,i,i,0%,22µM*
N#Cc1cc(-c2ccccc2)[nH]c1-c1nccc2ccccc12,i,i,6%,11µM*
Cc1ccc(NC(=O)OC2CCC23CCCCC3)cc1 (configuration not stated),/,i,/,/
CC(=O)c1cc(CN2C(=O)c3ccccc3C2=O)cs1,i,i,21%,14µM*
CC1(C)N=C(SCC(=O)Nc2ccccc2)C(c2ccc(Cl)cc2)=N1,i,i,0%,18µM*
CCOC(=O)C1=C(C)NC(C)=C(C(=O)OCC)C1c1cccc([N+](=O)[O-])c1,i,i,13%,25µM*
SMILES,Abeta yeast res,FUS yeast rescue,aSyn rescue,TDP-43 yeast inh
Cc1cccc(NC(=O)OC2CC3CC2[C@H]2CCCCN2C3)c1 (some centres not stated),/,i,/,/
CCc1ccccc1N(C)C(=O)C1CCCN(c2ncnc3c2nc2n3CCCCC2)C1 (configuration not stated),i,i,/,11µM*
COc1ccc(/C=N/NC(=O)c2ccn[nH]2)cc1CSc1ccccn1,/,i,1%,11%
Cc1cc(-c2c(C)[nH]n(-c3ccc(Cl)cc3)c2=O)n[nH]1,i,?,?,22µM*
O=C(NCc1ccc(Cl)cc1)c1ccc2c(c1)N(Cc1ccccc1F)C(=O)c1ccccc1S2=O (configuration not stated),i,28µM*,/,0%
CCOC(=O)CN1C(c2ccc(O)cc2)Nc2ccc(Br)cc2C1c1ccccc1 (configuration not stated),i,/,14%,20µM*
CCN1CCCCC(NC(=O)c2ccccc2OC)C1=O (configuration not stated),/,i,/,/
Cc1cc(N2CCN(CCO)CC2)n2nc(C)nc2n1,/,i,/,/
Clc1ccc(Sc2ccccn2)cc1,i,i,-3%,-4%
Cc1ccc(C=Nn2c(-c3n[nH]c4c3CCC4)n[nH]c2=S)o1,/,i,/,/
COC(=O)c1ccc(Cn2c(SCC(=O)NCc3ccccc3)nc3ccccc32)cc1,i,?,/,35µM*
Cc1ccc2onc(CNC(=O)N3CCN(c4cccc(C)c4C)CC3)c2c1,i,?,/,20µM*
Brc1ccc(CSc2nnc(SCc3ccccc3)s2)cc1,/,i,/,/
CN(Cc1ccccc1)c1ccc(/C=C/c2sc3ccccc3[n+]2C)cc1,/,/,-3%,/
Clc1ccc(Nc2c3c(nc4ncnn24)CCC3)cc1,i,i,1%,18µM*
Cc1ccc(C)c(OC2=NS(=O)(=O)c3ccccc32)c1,i,i,1%,8%
Fc1cc(F)c(CSc2nnc(-c3cccnc3)n2Cc2ccccc2)cc1F,/,i,/,/
COc1ccc(C(=O)COC(=O)c2cc(S(=O)(=O)N3CCCCC3)ccc2N2CCOCC2)c(OC)c1,i,16µM*,3%,?
COc1ccc(C(=S)N2CCCC2)cc1Br,i,i,11%,11µM*
CC1COC(=O)C(NNc2ccc(Cl)c(Cl)c2)=N1 (configuration not stated),i,i,13%,3.5µM*
O=C(NCCc1ccccc1)c1ccc(CS(=O)(=O)c2ccc(Cl)cc2)o1,i,i,-5%,3%
CCCCCC[C@@H](CN(CCCC)S(C)(=O)=O)c1ccccc1,/,i,/,/
COc1cc2nc(C)sc2cc1SC,i,?,-1%,20µM*
O=S(=O)(c1ccc(F)cc1F)N1CCN(c2nc(-c3cccs3)nc3ccccc23)CC1,/,/,-1%,/
